According to PubChem BioAssay AID686978 (National Center for Advancing Translational Sciences (NCATS), 2013):
Out of some 420,000 compounds screened, about 64,000 (15%) were called active. Another 27% or so got no clear call; they are omitted. A selection follows. Unmarked numbers belong to inactive results. Calls come from the whole dose curve; as a rule, active = well fitted inhibition curve with a large enough effect; inconclusive = small, poorly fitted or top-dose-only effect; inactive = flat fitted curve, though single readings scatter.

Experiment: qHTS for Inhibitors of human tyrosyl-DNA phosphodiesterase 1 (TDP1): qHTS in cells in absence of CPT; note: nearly all actives have a fitted effect of over 55% in size
Conditions: DT40 Tdp1-/- hTDP1 cells, no CPT, ATP luminescence, 48 h; activity change, negative = growth inhibition: at 46.2 µM (top of the series)
Procedure, shortened: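 Compound effects on proliferation are scored in DT40 Tdp1-/-;hTDP1 cells in the absence of CPT. ATP levels (CellTiter-Glo luminescence) are recorded after a ≥48 hr, 37 °C incubation.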
% is set by controls: 0 for no effect and ±100 for the full control effect; potency is the fitted concentration of half-maximal effect.

SMILES | Potency | activity change, negative = growth inhibition [%]
CCc1nc(N2CCN(C(C)=O)CC2)c2c3c(sc2n1)CCCC3 |  | -15
COc1ccc(NC(=O)C/C(C)=N/NC(=O)c2cnccn2)cc1Cl |  | 2.04
NS(=O)(=O)c1ccc(CCNC(=O)CNC(=O)Cc2ccccc2)cc1 |  | 12.8
COc1cc(N2C(=O)c3ccccc3C2=O)c(Cl)cc1C(=O)OCC(=O)N1CCOCC1 |  | 4.59
CCOc1cc2[nH]c(=S)n(Cc3ccc(C(=O)N4CCN(C)CC4)cc3)c(=O)c2cc1OCC | 16.4 µM (active) | 
Cc1ccc(SCc2c(C(=O)N/N=C/c3cccnc3)nnn2-c2nonc2N)cc1 |  | -26.9
CCOc1ncccc1C(=O)OCC(=O)c1c[nH]c2ccccc12 |  | 10.8
O=C(O)CCCCc1nc2ccccc2s1 |  | 9.54
O=C(O)CN1CCN(C(c2ccccc2)c2ccccc2)CC1 |  | -3.58
Cc1cc(NC(=O)Nc2ccc(Cl)cc2)n(-c2ccccc2)n1 |  | -14.9
O=[N+]([O-])/C=C1\CCCCCN1 |  | -11.2
COc1ccccc1N1CCN(c2nc(C)cc(=O)[nH]2)CC1 |  | -10.7
COc1ccc(/C=C(\C#N)C(=O)ONC2=NCCCCC2)cc1 | 20.6 µM (active) | 
CC(C)(C)NC(=O)COc1ccc(CNc2ccc3[nH]c(=O)[nH]c3c2)cc1 |  | -19.9
COc1ccc(Cl)cc1NC(=O)COc1ccc2c(c1)OCO2 |  | -1.31
Cc1ccc(S(=O)(=O)CCC(=O)OCc2ccccc2)cc1 |  | 15.7
Cc1nc2ccccc2n1CC(=O)N/N=C/c1cccs1 |  | -6.77
O=C(O)CCCN1C(=O)c2ccccc2Sc2ncccc21 |  | 10.6
Cc1ccc(NC(=O)C(C)Sc2nnc(C3CC3)n2C2CC2)cc1S(=O)(=O)N1CCOCC1 (stereo not drawn) |  | 15
CC(C)(C)OC(=O)CNC(=O)c1[nH]cnc1C(=O)N[C@@H](CCCCN)C(=O)OC(C)(C)C |  | -11.3
Cc1cc(C)c(C#N)c(N2CCC(C(N)=O)CC2)n1 |  | -0.105
COc1cc(C2OC(c3cc(OC)c(OC)c(OC)c3)C(C)C2C)cc(OC)c1OC (stereo not drawn) | 18.4 µM (active) | 
Cc1cn(C2CC(O)C(CO)O2)c(=O)n(CCCc2ccccc2)c1=O (stereo not drawn) |  | -14.7
CNC(=S)N1N=C(c2ccccc2)CC1c1ccc(Br)cc1 (stereo not drawn) |  | -23

SMILES | Potency | activity change, negative = growth inhibition [%]
O=C(C[C@@H]1C/C=C\CCC(=O)OC[C@@H]2CCCN2C1=O)NCCO |  | 6.47
c1ccc2c(c1)OC1OC2Oc2ccccc21 |  | -15.1
COc1ccc(NC(=O)/C(N=Nc2cccc(S(=O)(=O)Nc3ccc(SC(F)F)cc3)c2)=C(\C)O)cc1 |  | -19.8
COCCNC(=O)CN(C(=O)CCC(=O)Nc1cc(C)on1)c1ccc(C)cc1C |  | -22.6
CC(=O)NC(=S)NNC(=O)c1ccc(Br)cc1 | 5.8 µM (active) | 
CC1(C)CC(=O)C(CC(=O)N2CCC(Cc3ccccc3)CC2)C(=O)C1 |  | -13.8
O=C(COCc1cc(-c2ccc3c(c2)OCO3)on1)N1CCN(c2cccc(Cl)c2)CC1 |  | -1.5
COc1ccccc1NC(=O)C1=C(C)Nc2ncnn2C1c1sccc1C (stereo not drawn) |  | -1.49
Nc1nc(SCC(=O)Nc2cc(C(F)(F)F)ccc2Cl)[nH]c(=O)c1NC(=O)c1ccco1 |  | -0.773
Cc1ccc(-n2nc(N)c3c(=O)oc(N(C)C)nc32)cc1 |  | -0.449
CCOc1[nH]n(-c2ccc(Cl)cc2)c(=O)c1C=Nc1ccc(O)cc1 | 5.17 µM (active) | 
CCCN1C(=O)C(NC(C)=O)c2cc(OC)ccc21 (stereo not drawn) | 18.4 µM (active) | 
COc1ccc(-n2nc3c(c2NC(=O)Cc2cccc(C)c2)CS(=O)C3)cc1 (stereo not drawn) |  | -2.75
COc1ccc(/C=N/NC(=O)c2cc(-c3cccc(C)c3)nc3ccccc23)cc1O | 2.31 µM (active) | 
O=C(CCNC(=O)c1ccc(Br)cc1)Nc1cccc(S(=O)(=O)N2CCCCC2)c1 | 18.4 µM (active) | 
O=C(C(=O)N1CCOc2ccc(CN3CCN(Cc4ccccn4)CC3)cc2C1)c1ccccc1 |  | -22.4
C=CCSc1nnc(NC(=O)c2ccc(NC(C)=O)cc2)s1 |  | 0.0104
Cc1ccc2nc(CN3CCN(S(=O)(=O)c4ccc(C)c(C)c4)CC3)oc2c1 |  | -19.3
CCOC(=O)Cc1csc(NC(=O)C(C)(C)C)n1 |  | -20.3
Cc1noc(C)c1S(=O)(=O)N(C)C[C@H]1Oc2ccc(NC(=O)C3CC3)cc2C(=O)N([C@H](C)CO)C[C@@H]1C |  | -17.6
COc1ccc(CCNc2ncnc3onc(-c4ccc(Cl)cc4)c23)c(OC)c1 | 14.6 µM (active) | 
CC(C)(C)OC(=O)NNc1c2ccccc2nc2ccccc12 | 13 µM (active) | 
CN(Cc1c(F)cccc1Cl)C(=O)COC(=O)Cn1cnc2ccccc2c1=O |  | 3.31
CSc1nnnn1-c1c(C)cc(C)cc1C |  | 7.83
